Screening results from PubChem BioAssay.
The list is not random: actives were taken first. Their share in the collection is about 19%.
ELG1 DNA repair: ELG1-dependent DNA repair inhibition | HEK293T ELG1-luciferase reporter, luminescence, 16 h; DNA damage induced by 5-fluorouridine | Potency, µM (highest dose often 46.1 µM), without a hit: at the highest dose activity change, negative = inhibition, hits mostly inhibitors | 330,000 tested, 2.3% active; also: potency is read from the fitted curve at half-maximal effect; nearly all actives have a fitted effect of over 55% in size
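Step one: seed 2,000 cells per well. Step two: pin-transfer compound or DMSO alongside 5-fluorouridine. Step three: incubate 16 hr, 37 °C, 5% CO2. Step four: add ONE-Glo, wait 30 min, read luminescence.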
HT1080-NT tox: kills 2HG-producing HT-1080-NT fibrosarcoma cells; HT-1080-NT fibrosarcoma viability, CellTiter-Glo ATP luminescence, 48 h; Potency, µM (titrated, usually from 46.1 µM), without a hit: at the highest dose activity, negative = less viability, hits mostly cytotoxic; 360,000 tested, 1.6% active; AID 686970;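 also: NT is the 2HG producing partner of a matched IDH1 knockdown line; potency is read from the fitted curve at half-maximal effect; 0% = DMSO-treated cells and -100% = media-only wells without cells; nearly all actives have a fitted effect of over 55% in size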
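HT-1080-NT fibrosarcoma cells (2HG-overproducing), 750 cells/well in RPMI with 5% FBS, dosed after 2 h and incubated 48 h at 37C. CellTiter-Glo luminescence normalized to DMSO and no-cell wells; concentration-response curves fitted and classed.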
DT40 TDP1 CPT: DT40-hTDP1 cell growth loss with CPT. AID 686979. chicken DT40 Tdp1-/-;hTDP1 cells + 20 nM CPT, ATP luminescence, 48 h. Potency, µM (series often up to 46.2 µM), for the others: at the top dose activity change, negative = growth inhibition, most hits filed as inhibitors. 420,000 tested, 12% active; also: potency is read from the fitted curve at half-maximal effect; nearly all actives have a fitted effect of over 55% in size
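Chicken DT40 Tdp1-/- cells stably complemented with human TDP1 were seeded at 400 cells/well in medium containing 20 nM camptothecin, exposed to pin-transferred compounds, and grown at 37 °C for at least 48 hr. Viability was read as ATP luminescence.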
DT40 TDP1 no CPT: qHTS for Inhibitors of human tyrosyl-DNA phosphodiesterase 1 (TDP1): qHTS in cells in absence of CPT; Potency, µM (top dose mostly 46.2 µM), for inactives: at the top dose activity change, negative = growth inhibition, actives largely listed as inhibitors; 420,000 tested, 15% active; DT40 Tdp1-/- hTDP1 cells, no CPT, ATP luminescence, 48 h; also: potency is read from the fitted curve at half-maximal effect; nearly all actives have a fitted effect of over 55% in size
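Camptothecin absent (DMSO only). Human TDP1-complemented DT40 knockout cells, 400 cells/well, 37 °C for minimum 48 hr; ATP measured via CellTiter-Glo, 30 min dark incubation, luminescence.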
IL1B secr inh: blocks inflammasome-driven IL-1 beta release; THP-1 LPS/ATP IL-1B secretion, AlphaLISA, 16 h; active compounds read low; activity change, % at 57.5 µM; 360,000 tested, 4.7% active; in the data active = activity change below about -50%; inconclusive = mostly about -30% to -49%
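Secreted IL-1B measured by AlphaLISA bead assay after 16 h compound exposure of THP-1 cells; compounds (final up to 57.5 uM) added 1 h before LPS (250 ng/mL) and ATP (1.25 mM) stimulation; lower signal means less secretion.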
HT1080 IDH1KD tx: HT-1080 IDH1 knockdown cell toxicity (counter line). Potency, µM (highest dose often 46.1 µM), for inactives: at the top dose activity, negative = toxicity, actives largely listed as cytotoxic. 360,000 tested, 2% active. AID 686971. HT-1080 IDH1 knockdown viability, ATP luminescence, 48 h;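 also: potency is read from the fitted curve at half-maximal effect; 0% = DMSO wells and -100% = cell-free medium wells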
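IDH1KD HT-1080 cells, 750/well, RPMI + 5% FBS; compound pinned after 2 h settling; 48 h, 37 °C; CellTiter-Glo luminescence; % activity normalised to DMSO and no-cell wells; curves fitted, classed by r2 and efficacy.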
Starred values were filed as active, the others as inactive; ? = inconclusive; . = not tested or not shown. Unless noted, calls follow the shape of the dose curve; as a rule, active = well fitted curve in the direction sought with a large enough effect; inconclusive = small, poorly fitted or top-dose-only effect, or another doubt; inactive = no such curve, though single readings can be large; an effect the other way counts as inactive or inconclusive. Unless noted, % is scaled to controls: 0 for no effect and ±100 for the full control effect.

SMILES	ELG1 DNA repair	HT1080-NT tox	DT40 TDP1 CPT	DT40 TDP1 no CPT	IL1B secr inh	HT1080 IDH1KD tx
CCOc1cc(-c2cc(-c3ccc(N)cc3)nc(N)c2C#N)ccc1O	?	?	15µM*	18µM*	-62*	?
CC12CCC(C(=O)C1)C1(C)CCCC(=O)C21 (stereo unspecified)	.	-3%	9%	1%	16	-3%
c1ccc(Nc2nc(-c3ccccc3)nc3ccccc23)cc1	-10%	2%	-16%	0%	-7	0%
COc1cccc(CNC(=O)Cn2c(=O)n3nc(-c4cccc(C)c4)nc3c3ccccc32)c1	.	.	16µM*	15µM*	.	.
O=C(NC1CCN(C(=S)NCCc2ccccc2)CC1)C1CC1	-7%	4%	-1%	-2%	32	11%
COc1ccc(CCn2c(-c3ccco3)nc3ccccc3c2=O)cc1OC	10µM*	-14%	2.6µM*	2.6µM*	-54*	?
C/C(=N\NC(=O)c1nnn(-c2nonc2N)c1CN1CCc2ccccc21)c1ccccc1O	?	-12%	6.5µM*	6.5µM*	93	0%
O=C(NC1CCCCC1)c1ccc2c(c1)sc1nc(-c3ccc(F)cc3)cn12	.	.	13µM*	15µM*	.	.
COc1ccccc1NC(=O)Nc1nc(C(N)CC(C)C)cs1 (stereo unspecified)	.	-6%	2.6µM*	0.26µM*	-57*	-19%
O=c1cc(-c2ccc(O)cc2)oc2cc(OC3OC(CO)C(O)C(O)[C@H]3O[C@@H]3OC[C@@](O)(CO)C3O)cc(O)c12 (stereo partly specified)	.	.	8%	-1%	.	.
Cc1ccc(S(=O)(=O)N2CCC(C(=O)NNC(=O)c3ccccc3O)CC2)cc1	2%	-26%	?	15µM*	33	?
COc1ccc(-n2nc3c(N4CCC(C(=O)NCc5ccco5)CC4)nnc(C)c3c2C)cc1	-10%	0%	?	?	-21	4%
O=C(NCCCc1ccccc1)c1cccc(Br)c1	.	14%	-12%	-25%	?	14%
COC(=O)c1c(NC(=O)CCS(=O)(=O)c2ccccc2)sc2c1CCN(C)C2	2%	15%	5.8µM*	3.7µM*	?	16%
NNC(=O)Cc1cccc2ccc(Cl)cc12	.	-12%	-25%	-10%	10	-20%
O=C(Nc1ccc(Cl)cc1)Nc1nc(-c2ccccc2)cs1	-5%	15%	?	-19%	-28	7%
Cc1ccc2nc(N(CCCN(C)C)C(=O)c3ccc(S(=O)(=O)N4CCOCC4)cc3)sc2c1	?	-15%	-26%	-11%	-13	-13%
COCc1c(C(=O)N2CCCC(C)C2)cnn1-c1nccc(-c2cc(C)sc2C)n1 (stereo unspecified)	.	.	-7%	-27%	.	.
CC(=O)c1sc(NC(=O)c2ccccc2)nc1-c1ccccc1	?	-3%	-17%	-22%	0	-1%
CC(C)c1ccc(NC2CCCN(C(=O)CN3CCCC3=O)C2)cc1 (stereo unspecified)	11%	-1%	-21%	7%	1	7%
Cc1cc(C)cc(NC(=O)NCc2c(-c3ccccc3)noc2C)c1	?	13%	1%	-21%	34	1%
CN(C)c1nc(-c2ccccn2)nnc1-c1ccccc1	?	-24%	10µM*	15µM*	96	?
Ic1ccc(N2CCN(Cc3c[nH]c4ncccc34)CC2)cc1	12%	?	11µM*	3.3µM*	-15	?
O=C(OCc1cc(=O)n2nc(-c3cccs3)sc2n1)c1ccc(F)cc1	.	.	-19%	-15%	.	.
Cc1ccc2c(C)nc(Nc3nc(CSc4nc5ccccc5s4)cc(=O)[nH]3)nc2c1	.	9%	?	5.2µM*	16	8%
SMILES	ELG1 DNA repair	HT1080-NT tox	DT40 TDP1 CPT	DT40 TDP1 no CPT	IL1B secr inh	HT1080 IDH1KD tx
COc1ccc(-c2noc(-c3ccc(NCC4CCCO4)c([N+](=O)[O-])c3)n2)cc1OC (stereo unspecified)	.	.	?	-27%	.	.
COc1cc(OC)c(NC(=O)CSc2nc3ccncc3[nH]2)cc1Cl	.	.	6.5µM*	5.2µM*	.	.
Nc1nnnn1CC(=O)N/N=C/c1cc([N+](=O)[O-])ccc1O	?	-8%	-23%	-9%	-2	-18%
Cc1ccc(-n2ncc(C(=O)NCc3cccs3)c2C2CCN(C(=O)OC(C)(C)C)CC2)cc1C	.	.	16µM*	16µM*	.	.
O=[N+]([O-])c1ncccc1OCc1ccc(Cl)c(Cl)c1	?	-13%	?	?	?	-6%
NC(=S)N=Nc1c(O)[nH]c2ccc(F)cc12	13%	28%	?	?	7	5%
O=C(O)c1ccc(C(S(=O)(=O)c2ccccc2)S(=O)(=O)c2ccccc2)cc1	.	14%	11%	-8%	-7	7%
O=c1[nH]c(/C(Cl)=C/c2cccc(F)c2)nc2cc(C(F)(F)F)ccc12	5%	3%	?	23µM*	8	6%
Cc1ccc(NC(=S)NCc2ccc3c(c2)OCO3)c(C)c1	6%	0%	?	21µM*	?	7%
Cc1ccc2oc(=O)n(CCCOc3ccccc3Cl)c2c1	.	.	21µM*	?	.	.
O=C(NCCSc1ccccc1)c1ccccc1	?	9%	-8%	-3%	-17	13%
CCOC(=O)CSC1=NC(=O)/C(=C\c2ccc(OC(C)=O)cc2)S1	?	?	2.6µM*	2.9µM*	-62*	?
Cc1ccc(/C=C/C(=O)Nc2ccccc2C(N)=O)cc1	?	-18%	21µM*	?	?	-23%
NS(=O)(=O)c1ccc(Nc2nc(-c3cccnc3)cs2)cc1	?	14%	-32%	?	6	15%
COc1ccc2oc(C(=O)NCCN3CCOCC3)c(C)c2c1OC	?	-11%	-12%	-8%	0	-7%
CSc1cccc(NC(=O)COc2ccccc2)c1	?	15%	8.2µM*	4.6µM*	3	7%
CCOc1ccc(-c2csc3nc[nH]c(=O)c23)cc1	?	-1%	-27%	-11%	?	7%
O=c1[nH]c(CSc2nnc(COc3ccccc3)n2-c2ccccc2)nc2ccccc12	?	?	-1%	-29%	-4	?
